The source made the active and inactive calls. The calls were made as follows: active = hit-call score of the fitted dose curve at least 0.9, where 1 is the maximum; inactive = score below 0.9.
assay: APR_HepG2_CellLoss_72hr: Apredica 72-hour HepG2 Assay for Cell Loss (AID 2282915); details: high-content imaging
Protocol: APR_HepG2_72hr is a cell-based, multiplexed-readout assay that uses HepG2, a human liver cell line, with measurements taken at 72 hours after chemical dosing in a 384-well plate.APR_HepG2_CellLoss_72hr is one of 10 assay component(s) measured or calculated from the APR_HepG2_72hr assay. It is designed to make measurements of cell number, a form of viability reporter, as detected with fluorescence intensity signals by HCS Fluorescent Imaging technology.Data from the assay component APR_HepG2_CellLoss_72hr was analyzed into 1 assay endpoint. This assay endpoint, APR_HepG2_CellLoss_72hr, was analyzed with bidirectional fitting relative to DMSO as the negative control and baseline of activity. Using a type of viability reporter, measures of all nuclear dna for gain or loss-of-signal activity can be used to understand the viability at the cellular-level. Furthermore, this assay endpoint can be referred to as a secondary readout, because this assay has produced multiple assay endpoints where this one serves a viability function. To generalize the intended target to other relatable targets, this assay endpoint is annotated to the cell cycle intended target family, where the subfamily is proliferation.
Cells were treated with dimethyl sulfoxide (DMSO) as a solvent control at a final concentration of 0.5% v/v or with compounds in DMSO with a resulting final DMSO concentration of 0.5% v/v. Compound treatment was done at concentrations of 0.39, 0.78, 1.56, 3.12, 6.24, 12.5, 25, 50, 100, and 200 uM in duplicate on each plate. Cells were treated with compounds for 1, 24, or 72 hr. Carbonyl […] m-chloro-phenylhydrazone (CCCP) and taxol were used as positive controls for mitochondrial function and cytoskeletal stability, respectively; DMSO served as the negative control for this experiment. Cells were fixed by the direct addition of 50 uL formaldehyde in Hank's Balanced Salt Solution (HBSS) to a final concentration of 3.7%. After incubation in the fixation medium for 30 min at room temperature (293-298 K), cells were rinsed twice with HBSS and treated with cell permeabilization buffer (16 uL of 0.5% Triton X-100) for 10 min at room temperature (293-298 K) before labeling. For mitochondrial membrane potential and mitochondrial measurements, pre-fixed cells were incubated with 50 uL of MitoTracker Red CMXRos (Invitrogen) at a concentration of 250 nM for 30 min before fixation. In the remaining cases, post-fixed cells were labeled by incubation with a multiplexed mixture of primary antibodies in HBSS for 60 min at room temperature (293-298 K) to detect immunoreactivity of c-Jun (1:500), phospho-histone H3 (1:100), phospho-histone H2A.x (1:200), p53 (1:400), alpha-tubulin (1:200) and Hoechst 33342 (2 ug/mL). Cells were labeled for multiplexed imaging on two separate plates: a) Hoechst 33342, MitoTracker Red, phospho-histone H3, and alpha-tubulin, and b) Hoechst 33342, phospho-histone H2A.x, and c-Jun. A final rinse with HBSS (50 uL) was performed before analysis. The primary and secondary antibodies for the proteins were phospho-histone H3 (rabbit anti-phospho-histone H3 and FITC-donkey anti-rabbit IgG), phospho-histone H2A.x (mouse anti-phospho-histone H2A.x and FITC-donkey anti-mouse IgG), c-Jun (rabbit anti-phospho-c-Jun and Cy3-donkey anti-rabbit IgG), p53 (sheep anti-p53 and Cy5-donkey anti-sheep IgG), alpha-tubulin (mouse anti-alpha-tubulin and Cy5-donkey anti-mouse IgG). These antibodies are available as the CellCiphr HepG2 assay kit (Millipore).Digital images of each well were captured using a Cellomics ArrayScan VTI (Thermo Scientific Cellomics) (0.8 NA objective, 0.63x optical coupler, and XF-93 filter set) at 20x magnification. The images were acquired using the autofocus feature of the ArrayScan instrument, which entails the following steps. First, the camera focuses on channel 1 (Hoechst 33342), where nuclei are identified. Second, a Z offset of 1 um is used for capturing mitochondria (MitoTracker Red). […]

Compound | outcome | AC50
CS(=O)(=O)c1ccc(C(=O)C2C(=O)CCCC2=O)c([N+](=O)[O-])c1 | inactive | 
COC(=O)NC(=S)Nc1ccccc1NC(=S)NC(=O)OC |  | 26.1 µM (active)
CC1(C)CON(Cc2ccccc2Cl)C1=O | inactive | 
COP(=S)(OC)SCn1nnc2ccccc2c1=O |  | 100 µM (active)
CSC(=O)c1c(C(F)F)nc(C(F)(F)F)c(C(=O)SC)c1CC(C)C |  | 73.9 µM (active)
CCCCOCN(C(=O)CCl)c1c(CC)cccc1CC |  | 30.6 µM (active)
COCC(C)N(C(=O)CCl)c1c(C)csc1C (stereo not given) |  | 51.5 µM (active)
Cn1c(-c2ccccc2)cc(-c2ccccc2)[n+]1C | inactive | 
CC(C)=CC1C(C(=O)OCc2coc(Cc3ccccc3)c2)C1(C)C (stereo not given) |  | 40.1 µM (active)
CCOP(=S)(OCC)Oc1nc(Cl)n(C(C)C)n1 | inactive | 
CCSC(=O)N1CCCCCC1 | inactive | 
CCNP(=S)(OC)O/C(C)=C/C(=O)OC(C)C (stereo not given) | inactive | 
CCOc1nc(C(Cl)(Cl)Cl)ns1 | inactive | 
Cc1cc(C)nc(Nc2ccccc2)n1 |  | 46.3 µM (active)
Nc1cnn(-c2ccccc2)c(=O)c1Cl | inactive | 
CN=C=S |  | 49.2 µM (active)
CCNC(=O)NC(=O)C(C#N)=NOC | inactive | 
CC(C)N1C(=O)c2ccccc2NS1(=O)=O | inactive | 
Cc1nc(N(C)C)nc(OC(=O)N(C)C)c1C | inactive | 
CC(C)NC(=O)N1CC(=O)N(c2cc(Cl)cc(Cl)c2)C1=O | inactive | 

Compound | outcome | AC50
OC(c1ccc(Cl)cc1)(c1ccc(Cl)cc1)C(Cl)(Cl)Cl |  | 32.2 µM (active)
CCN(CC)c1nc(C)cc(OP(=S)(OC)OC)n1 | inactive | 
CC(C)C1(C)N=C(c2ncccc2C(=O)O)NC1=O (stereo not given) | inactive | 
O=C1C2CC=CCC2C(=O)N1SC(Cl)(Cl)Cl (stereo not given) |  | 100 µM (active)
CCOC(=O)C(C)OC(=O)c1cc(Oc2ccc(C(F)(F)F)cc2Cl)ccc1[N+](=O)[O-] (stereo not given) |  | 41 µM (active)
Cc1c(COC(=O)[C@@H]2[C@H](/C=C(\Cl)C(F)(F)F)C2(C)C)cccc1-c1ccccc1 | inactive | 
CCOc1nc(F)cc2nc(S(=O)(=O)Nc3c(Cl)cccc3Cl)nn12 | inactive | 
COCC(=O)N(c1c(C)cccc1C)C(C)C(=O)OC (stereo not given) | inactive | 
CNC(=O)Oc1cccc2ccccc12 |  | 102 µM (active)
O=C(O)c1c(Cl)ccc2cc(Cl)cnc12 | inactive | 
Nc1c(Cl)c(F)nc(OCC(=O)O)c1Cl | inactive | 
COc1ccc(-c2ccccc2)cc1NNC(=O)OC(C)C | inactive | 
CCOP(=O)(OCC)Oc1nc(Cl)c(Cl)cc1Cl | inactive | 
COP(=O)(OC)O/C(C)=C/C(=O)N(C)C | inactive | 
Clc1nc(Cl)nc(Nc2ccccc2Cl)n1 | inactive | 
COP(=S)(OC)Oc1ccc([N+](=O)[O-])c(C)c1 |  | 87.9 µM (active)
O=P(O)(O)CCCl | inactive | 
Nc1c(Cl)c(Cl)nc(C(=O)O)c1Cl | inactive | 
CC(C)Nc1nc(Cl)nc(NC(C)C)n1 | inactive | 
N#Cc1c(Cl)cccc1Cl | inactive | 

Reference: PubChem BioAssay (EPA / NIEHS)
